In PubChem BioAssay (NCI):
About 79,000 compounds went through this panel and 15% of them were active in at least one assay; those are over-represented in the sample as a whole. Activity calls are given as the source filed them. No stated cut-off is given here; in the data, active means growth inhibition above about 70%; inactive means the rest.

Tests used:
[1] = NCI Yeast Anticancer Drug Screen. Data for the mec2-1 strain (AID 157); details: S. cerevisiae mec2-1 strain, hits give high values
How it was run: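 Using mec2-1 yeast: add compound, measure growth, express inhibition versus vehicle-treated cultures.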

[2] = NCI Yeast Anticancer Drug Screen. Data for the rad14 strain (AID 159);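 further: 0% = growth of vehicle-treated control cultures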; details: S. cerevisiae rad14 strain growth inhibition, hits give high values
How it was run: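 Here, inhibition of yeast growth was measured after compound exposure, using a strain with a genetic defect in DNA damage repair and vehicle-treated cultures as the reference.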

[3] = NCI Yeast Anticancer Drug Screen. Data for the sgs1 mgt1 strain (AID 161);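 further: 0% = growth of cultures given vehicle only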; details: S. cerevisiae sgs1 mgt1 strain, hits give high values
How it was run: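 Compounds are added to genetically altered yeast, and growth is compared with cultures given vehicle alone to give percent inhibition.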

[4] = NCI Yeast Anticancer Drug Screen. Data for the CLN2oe strain (AID 163);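 further: 0% = growth of vehicle-only control cultures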; details: S. cerevisiae CLN2oe strain, hits give high values
How it was run: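 Whole-cell yeast growth assay. A strain engineered for altered cell-cycle control received compound, and inhibition relative to vehicle-treated cultures was recorded.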

[5] = NCI Yeast Anticancer Drug Screen. Data for the cln2 rad14 strain (AID 165);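 further: 0% = growth equal to vehicle treated cultures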; details: S. cerevisiae cln2 rad14 strain, hits give high values
How it was run: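 Yeast strain cln2 rad14, bearing defects in cell cycle control and DNA repair, serves as the test system; values reflect growth inhibition compared with vehicle.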

[6] = NCI Yeast Anticancer Drug Screen. Data for the bub3 strain (AID 167); details: S. cerevisiae bub3 mutant strain, hits give high values
How it was run: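 Whole-cell yeast assay. The mutant strain was incubated with compounds, and growth inhibition was determined by comparison with vehicle-treated cells.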

[7] = NCI Yeast Anticancer Drug Screen. Data for the wt2 strain (AID 169);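 further: 0% = growth of vehicle-treated yeast cultures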; details: S. cerevisiae wt2 strain growth inhibition, hits give high values
How it was run: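 Treated yeast vs. vehicle-treated yeast: growth inhibition determined.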

[8] = NCI Yeast Anticancer Drug Screen. Data for the mlh1 strain (AID 171);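 further: 0% = growth of vehicle-treated control cultures of the same strain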; details: S. cerevisiae mlh1 strain growth inhibition, hits give high values
How it was run: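 A yeast strain with a defined genetic lesion serves as the test organism. Cultures receive compound or vehicle, and growth is measured.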

[9] = NCI Yeast Anticancer Drug Screen. Data for the sgs1 strain (AID 173);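 further: 0% = growth of vehicle-only control cultures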; details: S. cerevisiae sgs1 mutant, hits give high values
How it was run: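 A genetically defined yeast mutant is incubated with the test compound, and its growth is compared to that of the same strain given vehicle.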

[10] = NCI Yeast Anticancer Drug Screen. Data for the mlh1 rad18 strain (AID 175); details: S. cerevisiae mlh1 rad18 strain growth inhibition, hits give high values
How it was run: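 Steps: expose repair-defective yeast to compound; measure growth; express inhibition against vehicle-treated controls.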

[11] = NCI Yeast Anticancer Drug Screen. Data for the rad18 strain (AID 177); details: S. cerevisiae rad18 mutant growth inhibition, hits give high values
How it was run: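 Measured value is growth inhibition of a yeast strain bearing a DNA repair alteration, referenced to vehicle-treated cells.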

[12] = NCI Yeast Anticancer Drug Screen. Data for the wt1 strain (AID 149);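 further: 0% = growth of vehicle-treated wt1 cultures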; details: S. cerevisiae wt1 strain (SPY 50644) growth inhibition, hits give high values
How it was run: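 Measured: growth of wt1 yeast under compound versus vehicle treatment, reported as inhibition.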

[13] = NCI Yeast Anticancer Drug Screen. Data for the rad50EPP+ strain (AID 151);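 further: 0% = growth of vehicle-treated control cultures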; details: S. cerevisiae rad50 mutant strain, hits give high values
How it was run: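 Read-out is yeast growth inhibition relative to vehicle; cells used were the rad50EPP+ strain.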

[14] = NCI Yeast Anticancer Drug Screen. Data for the mgt1 strain (AID 153); details: S. cerevisiae mgt1 mutant growth inhibition, hits give high values
How it was run: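 Measured: inhibition of mgt1 yeast growth by compound, normalized to vehicle-treated cultures.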

[15] = NCI Yeast Anticancer Drug Screen. Data for the rad50 strain (AID 155);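 further: 0% = growth of vehicle-only cultures of the same strain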; details: S. cerevisiae rad50 strain growth inhibition, hits give high values
How it was run: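 Growth of the mutant yeast was measured after compound exposure and referenced to vehicle-treated cultures.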

[16] = at 5.0 µM (retest, dose inferred, filed as 0.5)
[17] = at 50.0 µM (retest, dose inferred, filed as 5.0)

Measured: growth inhibition

O=C(Cc1ccccc1F)NC1=C(Cl)C(=O)c2ccccc2C1=O
active: [6]; [17] 70% | [6]; at 100.0 µM 73%
inactive: [1]; at 100.0 µM 69% | [2]; at 1.2 µM -26% | [2]; at 3.7 µM -12% | [2]; at 11.0 µM -8% | [2]; at 33.0 µM 19% | [2]; at 100.0 µM 38% | [3]; [16] 1% | [3]; [17] 54% | [3]; at 50.0 µM 11.4% | [4]; at 1.2 µM 1% | [4]; at 3.7 µM 18% | [4]; at 11.0 µM 19% | [4]; at 33.0 µM -1% | [4]; at 100.0 µM 27% | [5]; [16] 33% | [5]; [17] 45% | [5]; at 50.0 µM 24.3% | [6]; at 1.2 µM 14% | [6]; at 3.7 µM 17% | [6]; [16] -6% | [6]; at 11.0 µM 27% | [6]; at 33.0 µM 47% | [6]; at 50.0 µM 54% | [7]; at 1.2 µM -9% | [7]; at 3.7 µM 3% | [7]; at 11.0 µM -8% | [7]; at 33.0 µM -1% | [7]; at 100.0 µM -4% | [8]; at 1.2 µM -2% | [8]; at 3.7 µM 11% | [8]; at 11.0 µM 8% | [8]; at 33.0 µM 3% | [8]; at 100.0 µM 14% | [9]; at 1.2 µM 39% | [9]; at 3.7 µM 35% | [9]; at 11.0 µM 41% | [9]; at 33.0 µM 59% | [9]; at 100.0 µM 58% | [10]; [16] 20% | [10]; [17] 28% | [10]; at 50.0 µM -1.75% | [11]; at 1.2 µM 29% | [11]; at 3.7 µM 6% | [11]; at 11.0 µM 25% | [11]; at 33.0 µM 34% | [11]; at 100.0 µM 40%

CCN(CC)CCSc1c2ccccc2nc2cc(NCC(=O)Nc3ccccc3-c3ccccc3NC(=O)CNc3ccc4c(SCCN(CC)CC)c5ccccc5nc4c3)ccc12
active: [12]; at 100.0 µM 96% | [13]; at 100.0 µM 89% | [14]; at 33.0 µM 85% | [14]; at 100.0 µM 97% | [15]; at 33.0 µM 75% | [15]; [17] 96% | [15]; at 50.0 µM 89.5% | [15]; at 100.0 µM 95% | [1]; at 33.0 µM 91% | [1]; [17] 98% | [1]; at 50.0 µM 89.5% | [1]; at 100.0 µM 97% | [2]; at 33.0 µM 74% | [2]; at 100.0 µM 96% | [3]; [17] 97% | [3]; at 50.0 µM 89.2% | [4]; at 100.0 µM 96% | [6]; at 33.0 µM 92% | [6]; [17] 89% | [6]; at 50.0 µM 90.5% | [6]; at 100.0 µM 98% | [7]; at 100.0 µM 96% | [8]; at 33.0 µM 80% | [8]; at 100.0 µM 96% | [9]; at 100.0 µM 96% | [10]; [17] 98% | [10]; at 50.0 µM 89% | [11]; at 100.0 µM 97%
inactive: [12]; at 1.2 µM -21% | [12]; at 3.7 µM -16% | [12]; at 11.0 µM -25% | [12]; at 33.0 µM 23% | [13]; at 1.2 µM 9% | [13]; at 3.7 µM 10% | [13]; at 11.0 µM -8% | [13]; at 33.0 µM 38% | [14]; at 1.2 µM 9% | [14]; at 3.7 µM 17% | [14]; at 11.0 µM 19% | [15]; at 1.2 µM 13% | [15]; at 3.7 µM 15% | [15]; [16] 23% | [15]; at 11.0 µM 15% | [1]; at 1.2 µM 23% | [1]; at 3.7 µM 22% | [1]; [16] 20% | [1]; at 11.0 µM 16% | [2]; at 1.2 µM -14% | [2]; at 3.7 µM -15% | [2]; at 11.0 µM -12% | [3]; [16] 21% | [4]; at 1.2 µM 2% | [4]; at 3.7 µM 7% | [4]; at 11.0 µM 11% | [4]; at 33.0 µM 44% | [5]; [16] 15% | [5]; [17] 13% | [5]; at 50.0 µM 41% | [6]; at 1.2 µM 36% | [6]; at 3.7 µM 30% | [6]; [16] 27% | [6]; at 11.0 µM 31% | [7]; at 1.2 µM -5% | [7]; at 3.7 µM -3% | [7]; at 11.0 µM 2% | [7]; at 33.0 µM 48% | [8]; at 1.2 µM -12% | [8]; at 3.7 µM -7% | [8]; at 11.0 µM -5% | [9]; at 1.2 µM -14% | [9]; at 3.7 µM -18% | [9]; at 11.0 µM -22% | [9]; at 33.0 µM 63% | [10]; [16] 42% | [11]; at 1.2 µM 16% | [11]; at 3.7 µM 12% | [11]; at 11.0 µM 11% | [11]; at 33.0 µM 69%
